Records with an inconclusive call do not appear. Calls of active or inactive are those of the source. Calls come from the whole dose curve; as a rule, active = well fitted curve in the direction sought with a large enough effect; inconclusive = small, poorly fitted or top-dose-only effect, or another doubt; inactive = no such curve, though single readings can be large; an effect the other way counts as inactive or inconclusive.

Assay [1] deals with DNA repair nuclease/redox regulator APEX1 (Homo sapiens) (UniProt P27695). In words: qHTS Validation Assay for Inhibitors of the Human Apurinic/apyrimidinic Endonuclease 1 (APE1) (AID 1705; note: potency is the fitted concentration of half-maximal effect). An outline of the steps: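 Endonuclease activity of human APE1 is followed as dequenching when the enzyme incises a tetrahydrofuran abasic site in a short duplex labelled 5'-TAMRA/3'-BHQ-2 (50 nM final), after 15 min enzyme–compound preincubation at room temperature.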
(qHTS replaces the single test concentration by a dilution series.)

Assay [2] addresses Endonuclease 4 (Escherichia coli (strain K12)) (UniProt P0A6C1). In words: Counterscreen for APE1 Inhibitors: qHTS Validation Assay for Inhibitors of Endonuclease IV (AID 1708). An outline of the steps:
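2 nM enzyme was preincubated with compounds for 15 min at room temperature in 50 mM Tris-HCl pH 7.5, 50 mM NaCl, 2 mM MgCl2, 1 mM DTT, 0.01% Tween-20. 50 nM THF-abasic TAMRA/BHQ-2 duplex substrate started the reaction.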
On the technique in general: A counterscreen serves to expose hits that act by an unwanted route or on another target.

Assay [3] in a line: qHTS for differential inhibitors of proliferation of Plasmodium falciparum line 7G8 (AID 1815).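 Note: parasite growth measured after three days of incubation.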 Note: potency is the fitted concentration of half-maximal effect.
The nature of assay [4]: qHTS for differential inhibitors of proliferation of Plasmodium falciparum line GB4 (AID 1816).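 Note: parasite growth measured after 72 h incubation.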 Note: potency is the fitted concentration of half-maximal effect. The conditions noted are these: Potency: Plasmodium falciparum GB4 proliferation inhibition.
Assay [5] can be described thus: qHTS for differential inhibitors of proliferation of Plasmodium falciparum line W2 (AID 1883).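 Note: parasites grown with compound for 72 h before lysis and staining.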 Note: potency is the fitted concentration of half-maximal effect. The settings on record: Potency: Plasmodium falciparum W2 proliferation inhibition.
Assay [6] in a line: Counterscreen for APE1 Inhibitors: Fluorescent Dye Displacement Validation Assay (AID 1707). Note: potency is the fitted concentration of half-maximal effect. An outline of the steps:
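ThO 250 nM + dsDNA 50 nM (THF abasic site, 5'-TAMRA), Tris-HCl pH7.5/50mM NaCl/2 mM MgCl2/0.01% Tween-20; compounds pin-transferred; ex 480/em 540 nm endpoint. Neutral = no compound; no-DNA ThO wells = negative control.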

Assay [7] in a line: qHTS for differential inhibitors of proliferation of Plasmodium falciparum line 3D7 (AID 1876). Note: potency is the fitted concentration of half-maximal effect.
A short description of assay [8]: qHTS for differential inhibitors of proliferation of Plasmodium falciparum line D10 (AID 1877).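 Note: parasites grown with compound for 72 h before DNA staining.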 Note: potency is the fitted concentration of half-maximal effect.
Assay [9] in a line: qHTS for differential inhibitors of proliferation of Plasmodium falciparum line Dd2 (AID 1882). Note: nearly all actives have a fitted effect of over 65% in size. Note: potency is the fitted concentration of half-maximal effect. The settings on record: Potency: Plasmodium falciparum Dd2 proliferation inhibition. An outline of the steps:
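SYBR Green I DNA fluorescence read-out, ex 485/em 535 nm. Signals were normalized to 0.29 uM artemisinin and DMSO wells, then corrected using vehicle-only plates flanking each stack. Parasite growth ran 72 h in erythrocytes before lysis.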

Sequence of DNA repair nuclease/redox regulator APEX1 (Homo sapiens) (P27695 whole entry, looked up): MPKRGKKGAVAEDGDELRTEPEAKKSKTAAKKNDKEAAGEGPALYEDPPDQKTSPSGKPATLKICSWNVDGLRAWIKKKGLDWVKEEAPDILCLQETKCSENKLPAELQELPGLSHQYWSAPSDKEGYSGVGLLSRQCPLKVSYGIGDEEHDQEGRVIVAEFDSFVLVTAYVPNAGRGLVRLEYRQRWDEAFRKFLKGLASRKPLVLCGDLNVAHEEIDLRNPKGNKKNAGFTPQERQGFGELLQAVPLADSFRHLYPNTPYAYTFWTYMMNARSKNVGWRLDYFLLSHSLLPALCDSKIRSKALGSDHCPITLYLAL

Turning to `COc1ccc2c(c1)[C@@]13CCCC[C@H]1[C@@H](C2)NCC3`, the Potency entry in assay [1] and in [2] was “inactive” each time. Further, the Potency in assay [3] is 3550 nM (active); in assay [4], 7080 nM (active); in assay [5], 1120 nM (active).

For the compound `O=S1(=O)N(CCN2CC=C(c3c[nH]c4cc(F)ccc34)CC2)c2cccc3c2N1CCC3`, the Potency result in assay [1] and in assay [6] was “inactive” in each case. Further, the Potency was 1410 nM (active) in [3]; 1410 nM (active) in assay [4]; 501 nM (active) in assay [7]; 1260 nM (active) in [8]; 2000 nM (active) in [9]; 1000 nM (active) in [5].

Consider `CCCN(CCC)[C@H]1CCc2c(F)ccc(O)c2C1`, for which the Potency entry in [6] and in [2] was “inactive” throughout. The Potency was 1000 nM (active) in assay [3]; 501 nM (active) in assay [4]; 2000 nM (active) in assay [7]; 2240 nM (active) in assay [8]; 1260 nM (active) in assay [9]; 447 nM (active) in assay [5].

`c1ccc2c(c1)[I+]c1ccccc1-2`: the Potency was 100 nM (active) in [3]; 70.8 nM (active) in [4]; 70.8 nM (active) in assay [7]; 141 nM (active) in assay [8]; 1000 nM (active) in assay [9]; 100 nM (active) in [5].

On to `CCCCCCCCCCCCCC(=O)O[C@@H]1[C@@H](C)[C@@]2(O)[C@@H](C=C(CO)C[C@@]3(O)C(=O)C(C)=C[C@@H]23)C2C(C)(C)[C@@]21OC(C)=O` (stereo not given in full), for which the Potency in assay [3] was 5620 nM (active); in [4], 11200 nM (active); in assay [7], 10000 nM (active); in assay [8] it was 11200 nM (active); in assay [5], 7080 nM (active).

Turning to `NC(Cc1cc(O)c(O)cc1O)C(=O)O` (stereo not given), the Potency in [1] was 112 nM (active); in assay [6], 7940 nM (active). For the same compound, the Potency result in [4], in assay [7], in [8], in [9] and in assay [5] was “inactive” throughout.

Regarding `COc1ccc2[nH]cc(CCN)c2c1`, the Potency result in [1], in assay [2], in assay [3], in [4], in assay [7] and in [8] was “inactive” each time. Further, the Potency result in assay [9] and in assay [5] was “inactive” in each case.

On to `NC(=O)c1cc(N2CC2)c([N+](=O)[O-])cc1[N+](=O)[O-]`, for which the Potency entry in assay [1], in assay [2], in assay [3], in assay [7], in assay [8] and in [9] was “inactive” throughout.

As for `C=CCN1CCC23c4c5ccc(O)c4O[C@H]2C(=O)CC[C@@]3(O)C1C5` (stereo not given in full), the Potency result in assay [1], in assay [2], in [3], in assay [4], in assay [7] and in [8] was “inactive” in each case. Moreover, in assay [9], the Potency result is “inactive”.
